Measured values published in PubChem BioAssay.
The source made the active and inactive calls.

What was measured:
[1] = system: Plasmodium falciparum Sir2 (PF13_0152, Sir2A); experiment: pfSir2 binders on small-molecule microarrays, primary screen, biochemical, small-molecule microarray, 635 nm fluorescence (AID 1098); conditions: small-molecule microarray binding, fluorescence 635 nm; higher = more signal;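 note: score merges spot fluorescence intensity with its signal-to-noise ratio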
[2] = small-molecule microarray binders of probe aDKK1, primary screen, biochemical, biotinylated probe, 635/667 nm fluorescence (AID 1099); conditions: higher = more signal;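 note: score merges 667nm spot fluorescence with signal to noise across triplicate slides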
[3] = small-molecule microarray binders of probe aCHRDL2, primary screen, biochemical, biotinylated probe, 635/667 nm fluorescence (AID 1100); conditions: higher = more signal
[4] = splicing luciferase reporter signal modulators, primary screen, spliceosome inhibition project, cell-based, HEK293, splice +/- reporter (AID 1101); conditions: luminescence, 24 h, higher = more signal, called active from +8 up or from −8 down;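 note: HEK293 cells carrying a splicing-competent luciferase reporter gene; test concentration not given here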
[5] = biological target: Fibroblast growth factor 10 (Homo sapiens) (UniProt O15520); experiment: FGF10 binders on small-molecule microarrays, primary screen, biochemical, small-molecule microarray, 635 nm fluorescence (AID 1102); conditions: FGF10 binding, fluorescence 635 nm, higher = more signal
Sequence of Fibroblast growth factor 10 (Homo sapiens) (O15520 whole entry, looked up): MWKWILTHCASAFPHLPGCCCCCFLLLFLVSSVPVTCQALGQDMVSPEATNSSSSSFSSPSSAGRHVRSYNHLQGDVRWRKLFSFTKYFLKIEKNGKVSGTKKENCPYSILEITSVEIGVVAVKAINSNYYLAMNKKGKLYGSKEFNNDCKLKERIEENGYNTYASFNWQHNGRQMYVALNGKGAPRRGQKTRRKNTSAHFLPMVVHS

[6] = system: glycogen synthase kinase-3 (GSK3A per assay name; protocol says GSK3B); experiment: GSK3 binders on small-molecule microarrays, primary screen, biochemical, small-molecule microarray, 635 nm fluorescence, GSK3A (AID 1103); conditions: small-molecule microarray binding, fluorescence 635 nm; higher = more signal; note: the record names both GSK3A and GSK3B
[7] = biological target: Epidermal growth factor receptor (Homo sapiens) (UniProt P00533); experiment: EGFR binders on small-molecule microarrays, primary screen, biochemical, small-molecule microarray, 635 nm fluorescence (AID 1104); conditions: EGFR binding, higher = more signal;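 note: score merges 667 nm emission intensity with spot signal to noise over triplicate slides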
Sequence of Epidermal growth factor receptor (Homo sapiens) (P00533 whole entry, looked up): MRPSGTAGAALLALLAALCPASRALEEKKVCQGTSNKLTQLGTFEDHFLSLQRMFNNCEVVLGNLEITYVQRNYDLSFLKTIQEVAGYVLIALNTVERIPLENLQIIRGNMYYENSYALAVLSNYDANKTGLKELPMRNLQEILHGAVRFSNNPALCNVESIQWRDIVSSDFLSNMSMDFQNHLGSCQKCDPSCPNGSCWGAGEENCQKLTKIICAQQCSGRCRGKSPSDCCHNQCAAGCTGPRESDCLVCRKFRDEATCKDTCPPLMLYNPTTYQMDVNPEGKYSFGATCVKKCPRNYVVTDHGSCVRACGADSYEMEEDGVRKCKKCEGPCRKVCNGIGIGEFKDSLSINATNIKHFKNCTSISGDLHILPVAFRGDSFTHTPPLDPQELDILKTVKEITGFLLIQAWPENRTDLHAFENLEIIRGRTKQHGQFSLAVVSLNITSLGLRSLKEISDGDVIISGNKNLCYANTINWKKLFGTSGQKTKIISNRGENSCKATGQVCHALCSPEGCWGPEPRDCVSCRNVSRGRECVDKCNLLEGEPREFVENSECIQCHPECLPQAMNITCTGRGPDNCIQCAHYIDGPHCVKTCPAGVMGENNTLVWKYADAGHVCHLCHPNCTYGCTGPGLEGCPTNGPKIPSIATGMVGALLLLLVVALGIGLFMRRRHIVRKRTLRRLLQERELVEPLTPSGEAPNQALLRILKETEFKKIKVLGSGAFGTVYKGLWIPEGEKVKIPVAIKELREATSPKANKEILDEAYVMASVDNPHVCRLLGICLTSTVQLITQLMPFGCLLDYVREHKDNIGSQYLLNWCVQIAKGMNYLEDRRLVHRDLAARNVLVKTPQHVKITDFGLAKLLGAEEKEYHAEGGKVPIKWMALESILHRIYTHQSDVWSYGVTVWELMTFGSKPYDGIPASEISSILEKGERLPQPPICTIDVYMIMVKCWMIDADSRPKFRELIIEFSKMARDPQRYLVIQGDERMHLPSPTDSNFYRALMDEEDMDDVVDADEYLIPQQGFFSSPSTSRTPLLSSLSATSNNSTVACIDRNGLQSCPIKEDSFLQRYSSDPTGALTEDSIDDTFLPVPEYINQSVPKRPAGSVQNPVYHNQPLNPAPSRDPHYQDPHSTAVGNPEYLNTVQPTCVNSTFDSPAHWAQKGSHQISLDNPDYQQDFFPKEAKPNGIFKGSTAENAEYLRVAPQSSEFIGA

[8] = biological target: Follistatin-related protein 3 (Homo sapiens) (UniProt O95633); experiment: FSTL3 binders on small-molecule microarrays, primary screen, biochemical, small-molecule microarray, 635 nm fluorescence (AID 1105); conditions: FSTL3 binding, higher = more signal;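 note: score merges emission near 667 nm and signal to noise per printed spot across three slides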
Sequence of Follistatin-related protein 3 (Homo sapiens) (O95633 whole entry, looked up): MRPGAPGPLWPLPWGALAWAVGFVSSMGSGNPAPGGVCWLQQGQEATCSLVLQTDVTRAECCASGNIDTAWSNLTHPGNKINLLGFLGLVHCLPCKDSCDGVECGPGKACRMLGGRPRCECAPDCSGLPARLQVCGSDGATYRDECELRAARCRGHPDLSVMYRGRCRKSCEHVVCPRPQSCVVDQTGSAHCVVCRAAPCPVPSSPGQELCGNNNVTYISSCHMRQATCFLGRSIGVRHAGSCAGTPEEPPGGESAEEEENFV

[9] = biological target: Dickkopf-related protein 1 (Homo sapiens) (UniProt O94907); experiment: DKK1 binders on small-molecule microarrays, primary screen, biochemical, small-molecule microarray, 635 nm fluorescence scan (AID 1106); conditions: DKK1 binding, higher = more signal;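 note: score merges emission near 667 nm with signal to noise over three replicate slides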
Sequence of Dickkopf-related protein 1 (Homo sapiens) (O94907 whole entry, looked up): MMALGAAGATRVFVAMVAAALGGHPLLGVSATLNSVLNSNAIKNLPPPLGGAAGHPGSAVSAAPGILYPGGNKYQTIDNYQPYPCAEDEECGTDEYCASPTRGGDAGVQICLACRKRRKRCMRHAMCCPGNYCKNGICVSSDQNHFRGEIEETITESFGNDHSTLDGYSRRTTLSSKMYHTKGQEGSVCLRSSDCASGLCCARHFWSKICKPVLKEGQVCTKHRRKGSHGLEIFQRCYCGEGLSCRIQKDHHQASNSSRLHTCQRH

[10] = system: Inhibin beta A chain (activin A); experiment: INHBA (activin A) binders on microarrays, primary screen, biochemical, small-molecule microarray, 635 nm fluorescence scan (AID 1107); conditions: small-molecule microarray binding, higher = more signal;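 note: mouse activin A protein probed at 4.33 µg/mL on printed slides; score merges bound-protein fluorescence near 667 nm with spot signal-to-noise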
[11] = system: Human papillomavirus type 1a protein E7 (residues 44-93); experiment: HPV1a E7 fragment binders on microarrays, primary screen, biochemical, small-molecule microarray, residues 44-93, 635 nm fluorescence (AID 1108); conditions: small-molecule microarray binding, fluorescence 635 nm; higher = more signal;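 note: E7 fragment applied at 1 µg/mL in TBST for 1 h at 4 C; score combines spot fluorescence with its signal to noise ratio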
[12] = modulators of HCV replicon luciferase signal, primary screen, HCV replication inhibitor project, Huh7 cells, luciferase reporter (AID 1109); conditions: 48 h, higher = more signal;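 note: huh7 hepatoma cells harbouring a luciferase neomycin HCV replicon reporter; luciferase luminescence as measure of HCV replicon replication; test concentration not given here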
[13] = biological target: Left-right determination factor 2 (Homo sapiens) (UniProt O00292); experiment: LEFTY2 binders on small-molecule microarrays, primary screen, biochemical, small-molecule microarray, 635 nm fluorescence scan (AID 1110); conditions: LEFTY2 binding, higher = more signal
Sequence of Left-right determination factor 2 (Homo sapiens) (O00292 whole entry, looked up): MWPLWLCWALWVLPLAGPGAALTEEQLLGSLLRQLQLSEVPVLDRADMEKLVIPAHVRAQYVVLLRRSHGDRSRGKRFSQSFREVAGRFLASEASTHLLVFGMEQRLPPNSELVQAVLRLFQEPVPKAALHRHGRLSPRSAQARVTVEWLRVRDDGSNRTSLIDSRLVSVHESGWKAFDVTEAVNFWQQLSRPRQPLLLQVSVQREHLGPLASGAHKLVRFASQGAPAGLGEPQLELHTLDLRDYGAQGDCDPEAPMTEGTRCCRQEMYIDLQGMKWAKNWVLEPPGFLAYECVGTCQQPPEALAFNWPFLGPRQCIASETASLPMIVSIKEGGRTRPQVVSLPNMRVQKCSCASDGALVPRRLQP

[14] = biological target: Calmodulin-1 (Homo sapiens) (UniProt P0DP23); experiment: CALM1 binders on microarrays, EGTA buffer, profiling panel, biochemical, small-molecule microarray, Cy5-labelled CALM1 (AID 1111); conditions: Cy5-CALM1 binding fluorescence, higher = more signal;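 note: labelled calmodulin applied in Tris saline Tween buffer holding calcium plus EGTA and DTT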
[15] = biological target: Calmodulin-1 (Homo sapiens) (UniProt P0DP23); experiment: calcium-bound CALM1 binders on microarrays, profiling panel, artefact control for SMM control-protein annotation, biochemical, small-molecule microarray, Cy5-labelled CALM1, plus calcium (AID 1112); conditions: Cy5-CALM1 binding fluorescence, higher = more signal;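 note: score merges spot fluorescence with signal to noise from triplicate slides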
[16] = small-molecule microarray binders of probe aWnt5a, primary screen, biochemical, biotinylated probe, 635/667 nm fluorescence (AID 1113); conditions: higher = more signal;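 note: score merges 667 nm fluorescence intensity with signal-to-noise per printed feature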
[17] = small-molecule microarray binders of probe aShh, primary screen, biochemical, biotinylated probe, 635/667 nm fluorescence (AID 1114); conditions: higher = more signal;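 note: probe is biotin-labelled aShh protein from a stem cell growth factor screen; measures binding of labelled protein to compounds printed on the slide; score merges feature fluorescence at 667 nm with signal-to-noise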
[18] = small-molecule microarray binders of probe aNog, primary screen, biochemical, biotinylated probe, 635/667 nm fluorescence (AID 1115); conditions: higher = more signal;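 note: probe is biotinylated aNog protein used at 0.15 µg/mL for 1 h at 4 C; z-score combines 667 nm fluorescence of each spot with its signal to noise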
[19] = biological target: Torsin-1A-interacting protein 1 (Homo sapiens) (UniProt Q5JTV8); experiment: LAP1 binders from COS7 cell lysate, primary screen, small-molecule microarray, 635/667 nm fluorescence (AID 1116); conditions: COS7-hLAP1 lysate binding, 635 nm fluorescence, higher = more signal
Sequence of Torsin-1A-interacting protein 1 (Homo sapiens) (Q5JTV8 whole entry, looked up): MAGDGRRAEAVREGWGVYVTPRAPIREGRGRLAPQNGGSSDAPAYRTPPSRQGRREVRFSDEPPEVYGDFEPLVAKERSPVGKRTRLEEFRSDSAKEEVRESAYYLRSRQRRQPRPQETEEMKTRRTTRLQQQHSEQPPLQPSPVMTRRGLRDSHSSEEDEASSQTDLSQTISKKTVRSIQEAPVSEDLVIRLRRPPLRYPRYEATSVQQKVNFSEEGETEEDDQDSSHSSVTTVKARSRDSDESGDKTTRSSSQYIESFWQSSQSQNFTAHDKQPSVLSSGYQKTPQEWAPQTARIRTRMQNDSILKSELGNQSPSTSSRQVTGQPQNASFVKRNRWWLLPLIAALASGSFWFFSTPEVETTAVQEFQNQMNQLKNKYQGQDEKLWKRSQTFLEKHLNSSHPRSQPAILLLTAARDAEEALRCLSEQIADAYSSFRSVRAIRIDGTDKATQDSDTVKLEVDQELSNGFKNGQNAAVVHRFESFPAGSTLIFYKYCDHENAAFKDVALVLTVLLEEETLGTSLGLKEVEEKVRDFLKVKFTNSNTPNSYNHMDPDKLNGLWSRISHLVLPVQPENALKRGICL

[20] = biological target: Alpha-bungarotoxin (Bungarus multicinctus) (UniProt P60615); experiment: alpha-bungarotoxin binders on microarray, profiling panel, artefact control for SMM control protein annotation, biochemical, small-molecule microarray, Alexa647 label, 635/667 nm fluorescence (AID 1117); conditions: alpha-BTX-A647 binding fluorescence, higher = more signal
Sequence of Alpha-bungarotoxin (Bungarus multicinctus) (P60615 whole entry, looked up): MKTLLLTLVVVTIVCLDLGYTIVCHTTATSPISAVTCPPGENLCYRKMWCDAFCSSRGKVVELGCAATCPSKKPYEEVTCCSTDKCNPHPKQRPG

| Structure (SMILES) | composite z-score [1] | composite z-score [2] | composite z-score [3] | z-score [4] | composite z-score [5] | composite z-score [6] | composite z-score [7] | composite z-score [8] | composite z-score [9] | composite z-score [10] | composite z-score [11] | z-score [12] | composite z-score [13] | composite z-score [14] | composite z-score [15] | composite z-score [16] | composite z-score [17] | composite z-score [18] | composite z-score [19] | composite z-score [20] |
| --- | --- | --- | --- | --- | --- | --- | --- | --- | --- | --- | --- | --- | --- | --- | --- | --- | --- | --- | --- | --- |
| NC(=O)N1C(=O)C2C(C1=O)C1C=C(CCCO)C2C(C2CC2)N1Cc1cc2c(cc1Br)OCO2 (stereo not given) | -0.267 | -0.165 | 0.32 | 0.901 (inactive) | -0.395 | -0.645 | -0.376 | -0.252 | -0.891 | 0.943 | -0.443 | -0.264 | -0.549 | 0.0653 | 0.357 | -0.12 | 0.0278 | -0.0065 | -0.111 | 0.515 |
| CCCCCCc1nc(-c2ccc(-c3ccc(Cl)c(Cl)c3)o2)c(C)c2c1[Si](C(C)C)(C(C)C)OC2 | -0.0921 | -0.233 | -0.102 | -1.62 (inactive) | -0.57 | -0.555 | -0.648 | -0.374 | -0.446 | 0.375 | -0.121 | -1.46 | -0.127 | 0.18 | 0.45 | -0.124 | -0.123 | -0.124 | -0.196 | 0.354 |
| CCOC(=O)C1=CCC(c2ccc(F)cc2)N(S(=O)(=O)c2ccc(C)cc2)C1 (stereo not given) | 0.12 | 0.582 | 0.291 | 0.0136 (inactive) | -0.0564 | 0.265 | 0.192 | 0.249 | 0.127 | 1.01 | 0.683 | -1.81 | 0.105 | 0.0017 | 0.0535 | -0.184 | -0.167 | -0.494 | 0.612 | 0.25 |
| CN1CCC(CCCO)=CC1c1cccs1 (stereo not given) | 0.238 | -0.391 | -0.141 | 0.697 (inactive) | -0.095 | 0.0706 | -0.185 | -0.61 | 0.208 | 0.233 | -1.03 | -0.132 | -0.0692 | -0.949 | -0.431 | -0.176 | -0.0474 | -0.305 | 0.427 | -0.0493 |
| C[N+](C)(C)CCCCCCNC(=O)[C@H]1C[C@H]2C(=O)N[C@@H](Cc3ccccc3)C(=O)N2[C@H]1c1cccc(OCCO)c1 | 1.65 | -0.0429 | 0.0593 | 0.264 (inactive) | 0.985 | 1.23 | 0.227 | 1.09 | 0.707 | 0.279 | 0.658 | 0.487 | 0.642 | -0.96 | -1.03 | -0.184 | -0.243 | -0.234 | 0.944 | -0.049 |
| C=CCC(OC(C)=O)[C@@H]1[C@@H](N(Cc2ccc(-c3ccccc3)cc2)C(=O)Cc2ccc(F)cc2)c2cc(OCCCO)ccc2N1C(=O)c1ccc2ccccc2c1 (stereo not given in full) | -0.352 | -0.0183 | 0.345 | -0.519 (inactive) | 0.0036 | 0.0557 | 0.0144 | 0.268 | -0.4 | 1.18 | 0.0163 | -0.381 | -0.0251 | -0.0052 | 0.28 | -0.141 | -0.221 | -0.0632 | 0.402 | -0.0517 |
| O=C(NCc1ccccc1)[C@@H]1c2ccccc2C(=O)N(C2Cc3ccccc3C2)[C@H]1c1ccc(CO)cc1 | 0.81 | 0.689 | 1.01 | -0.0178 (inactive) | 0.732 | 0.737 | -0.318 | 0.475 | 0.0698 | 0.344 | -0.146 | -0.51 | -0.322 | 0.158 | 0.229 | -0.101 | 0.194 | 1.13 | 0.628 | 1.22 |
| [N-]=[N+]=NCc1ccccc1C[C@@]1(C(=O)NCC(O)CO)N=C(c2ccc(OCCCO)cc2)O[C@@H]1c1ccccc1 (stereo not given in full) | 0.048 | 1.15 | 1.22 | -0.195 (inactive) | -0.181 | -0.538 | -0.455 | -1.3 | -1.58 | 0.377 | 1.03 | -1.41 | -1.38 | 0.899 | 1.25 | -0.0285 | 0.156 | 0.723 | 1.01 | 0.183 |
| CCOC(=O)C[C@H]1[C@H](OC(=O)c2ccc(-c3ccccc3)cc2)[C@@H](NC(=O)c2ccccc2)c2cc(OCCCO)ccc2N1C(=O)Cc1ccc(OC)cc1 | -0.881 | -0.0345 | 0.565 | -0.486 (inactive) | 0.241 | -0.919 | 0.0903 | -0.56 | -0.237 | 0.54 | -0.149 | -1.41 | 0.199 | 0.594 | 0.534 | -0.1 | -0.147 | -0.18 | 0.328 | 0.281 |
| O=C1NC(=O)C2C1C=CC(C(O)c1ccc(I)cc1)N2Nc1ccccn1 (stereo not given) | 1.33 | 0.0824 | 0.464 | 1.04 (inactive) | -0.0548 | -0.269 | 0.268 | -0.0861 | 0.153 | 1.14 | -0.409 | -0.533 | 0.379 | 0.532 | 0.267 | 0.0136 | 0.282 | 0.0403 | -0.593 | 0.636 |
| COc1ccc([Si](C)(C)[C@@H]2[C@@H](CC(=O)N3CCC[C@H]3CO)O[C@]3(C(=O)N(Cc4cccc(I)c4)c4ccccc43)[C@H]2C)cc1 | 0.541 | 0.0446 | 0.0665 | -0.404 (inactive) | 1.05 | 1.13 | 1.2 | 1.44 | 1.92 | 0.946 | 1.32 | -2.72 | 1.39 | 0.374 | 0.935 | 0.116 | -0.138 | -0.0173 | 1.62 | 0.181 |
